From PubChem BioAssay (Tox21) come the findings set out here.

Structures are written as SMILES. “And” between values parts separate entries of the source, which are not always exact repeats. Equal values may be shown once. Results filed as inconclusive are left out. The source made the active and inactive calls. Unless noted, the call rests on the fitted dose curve; in most records, active means well fitted curve in the direction sought with a large enough effect in the repeat runs; inconclusive means weak or mixed curves; inactive means no such curve, though single readings can be large; an effect the other way counts as inactive or inconclusive.

A short description of experiment [1]: qHTS assay to identify small molecule antagonists of the retinoid-related orphan receptor gamma (ROR-gamma) signaling pathway - cell viability counter screen (AID 1159520). Further: nearly all actives have a fitted effect of over 50% in size. Further: potency means the concentration at half of the fitted maximal effect. An outline of the steps: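 Cytotoxicity was read from cellular ATP (CellTiter-Glo luminescence) after 16 hr at 37 C with 1 uM doxycycline induction. The inducer was added 2 hr after compound transfer to Tet-on ROR gamma CHO cells.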
On the technique in general: Quantitative high-throughput screening tests each substance at several concentrations.

Experiment [2] addresses Nuclear receptor ROR-gamma (Homo sapiens) (UniProt P51449). As to the kind of experiment: qHTS assay to identify small molecule antagonists of the retinoid-related orphan receptor gamma (ROR-gamma) signaling pathway (AID 1159521; further: nearly all actives have a fitted effect of over 50% in size; further: potency means the concentration at half of the fitted maximal effect). An outline of the steps:
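CHO cells expressing RORγ under a TET-on promoter, luciferase under RORE control. Dox 1 uM final, 16 h; compounds added 2 h prior. Luminescence decrease measured.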

Experiment [3] is described as follows: qHTS assay to identify small molecule agonists of the AP-1 signaling pathway - cell viability counter screen (AID 1159525; calls by dose curve; further: nearly all actives have a fitted effect of over 55% in size; further: potency means the concentration at half of the fitted maximal effect). The essentials: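 Intracellular ATP by Cell Titer Glo luminescence (30 min, RT) in the same ME-180 AP-1-bla wells after the 5 h compound exposure at 37 °C. Normalised to tetra n-octyl ammonium bromide and DMSO controls.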
Experiment [4] in a line: qHTS assay to identify small molecule agonists of the AP-1 signaling pathway (AID 1159526; calls by dose curve).
In experiment [5] the target is Retinoic acid receptor RXR-alpha (Homo sapiens) (UniProt P19793). As to the kind of experiment: qHTS assay to identify small molecule agonists of the RXR signaling pathway (AID 1159527; calls by dose curve; further: nearly all actives have a fitted effect of over 35% in size). An outline of the steps:
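Beta-lactamase reporter assay, agonist format. Engineered HEK 293T line, charcoal-stripped FBS at 2%, overnight (16 hr) exposure, fluorescence at 460 and 530 nm after 405 nm excitation.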

Experiment [6] in a line: qHTS assay to identify small molecule agonists of the RXR signaling pathway - cell viability counter screen (AID 1159529). Further: nearly all actives have a fitted effect of over 50% in size. Further: potency means the concentration at half of the fitted maximal effect. An outline of the steps: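 Same-well viability check after the LiveBLAzer FRET read: CellTiter-Glo added, luminescence measured after 30 min at room temperature. Reporter HEK 293T cells had been treated with compounds for 16 hr following a 5 hr preincubation.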

A short description of experiment [7]: qHTS assay to identify small molecule antagonists of the vitamin D receptor (VDR) signaling pathway - cell viability counter screen (AID 743225). Further: nearly all actives have a fitted effect of over 50% in size. The essentials:
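Luminescent cell viability (CellTiter-Glo) in VDR-bla HEK 293T cells after 16 h compound exposure at 37C in the presence of 3 nM final 1-alpha,25-dihydroxy vitamin D3.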

Chain of Retinoic acid receptor RXR-alpha (Homo sapiens) (P19793 whole entry, looked up): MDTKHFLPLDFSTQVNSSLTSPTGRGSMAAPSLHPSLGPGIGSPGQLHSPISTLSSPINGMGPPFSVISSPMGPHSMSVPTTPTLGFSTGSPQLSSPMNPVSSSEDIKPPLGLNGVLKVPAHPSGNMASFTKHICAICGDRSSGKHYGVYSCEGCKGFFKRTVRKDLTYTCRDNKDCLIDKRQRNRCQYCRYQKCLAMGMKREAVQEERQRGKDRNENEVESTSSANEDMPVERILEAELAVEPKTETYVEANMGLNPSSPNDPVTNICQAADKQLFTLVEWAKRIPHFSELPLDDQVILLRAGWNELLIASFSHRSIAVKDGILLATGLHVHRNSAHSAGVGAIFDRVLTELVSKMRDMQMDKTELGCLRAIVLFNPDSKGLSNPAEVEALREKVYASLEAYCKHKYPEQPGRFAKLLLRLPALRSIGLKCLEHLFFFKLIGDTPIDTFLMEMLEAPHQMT

Regarding `CCS(=O)(=O)c1cccnc1S(=O)(=O)NC(=O)Nc1nc(OC)cc(OC)n1`, the Potency result in experiment [1], in experiment [2], in experiment [3], in experiment [4] and in experiment [6] was “inactive” throughout. For the same compound, the call in experiment [5] was inactive.

As to `ClCc1ccccc1CCl`, the Potency in experiment [1] is 43.3 µM (active); in experiment [2], 54.5 µM (active). In addition, the Potency result in experiment [3], in experiment [4] and in experiment [6] was “inactive” throughout. In experiment [5], the compound was called inactive.

With `N#Cc1ccccc1Cl`, the Potency result in experiment [1], in experiment [2], in experiment [3], in experiment [4] and in experiment [6] was “inactive” throughout. Besides, the call in experiment [5] was inactive.

On to `COc1cccc2c1C(=O)c1c(O)c3c(c(O)c1C2=O)C[C@@](O)(C(=O)CO)CC3OC1CC(N2CCOC(OC)C2)C(O)C(C)O1` (stereo not given in full), for which the Potency in experiment [1] is 0.133 µM (active); in experiment [2], 0.298 µM (active). Besides, the Potency result in experiment [3] and in experiment [6] was “inactive” in each case.

`Oc1ccccc1Br`: the Potency result in experiment [1], in experiment [2], in experiment [3], in experiment [4] and in experiment [6] was “inactive” in each case. Besides, the compound was called inactive in experiment [5].

Take `C[C@@H](Oc1ccc(Cl)cc1Cl)C(=O)O`: the Potency entry in experiment [1], in experiment [2], in experiment [3], in experiment [4] and in experiment [6] was “inactive” throughout.

`COc1ccc([N+](=O)[O-])cc1O`: the Potency entry in experiment [1], in experiment [2], in experiment [3], in experiment [4] and in experiment [6] was “inactive” each time. Also, the outcome in experiment [5] was inactive.

`CCOP(=S)(OCC)SCS(=O)(=O)C(C)(C)C`: the Potency entry in experiment [1], in experiment [2], in experiment [3] and in experiment [6] was “inactive” throughout. The call in experiment [5] was inactive.

Turning to `Clc1ccc(-c2ccc(Cl)c(Cl)c2Cl)c(Cl)c1Cl`, the Potency result in experiment [7], in experiment [1], in experiment [2], in experiment [3] and in experiment [4] was “inactive” in each case.

Consider `ClC(Cl)=C(c1ccc(Cl)cc1)c1ccc(Cl)cc1`, for which the Potency result in experiment [7] and in experiment [1] was “inactive” throughout. Further, the Potency in experiment [2] was 62.6 µM (active); in experiment [3] it was 44.7 µM (active); in experiment [6], 56.3 µM (active) and 43.6 µM (active).

For `CC(C)(c1ccc(O)c(-c2ccccc2)c1)c1ccc(O)c(-c2ccccc2)c1`, the Potency was 43.3 µM (active) in experiment [1], 21.7 µM (active) in experiment [2], 17.4 µM (active) in experiment [3] and 24.5 µM (active) in experiment [6].

As to `CC(O)C#N` (stereo not given), the Potency result in experiment [1], in experiment [2], in experiment [3] and in experiment [6] was “inactive” throughout. The result in experiment [5] was inactive.

Consider `COCC(=O)N(c1c(C)cccc1C)[C@H](C)C(=O)OC`, for which the Potency result in experiment [1], in experiment [2], in experiment [3], in experiment [4] and in experiment [6] was “inactive” in each case. The result in experiment [5] was inactive.

For the compound `COC(=O)N(C(=O)N1COC2(C(=O)OC)Cc3cc(Cl)ccc3C2=N1)c1ccc(OC(F)(F)F)cc1` (stereo not given), the Potency result in experiment [1], in experiment [3] and in experiment [6] was “inactive” throughout. For the same compound, the Potency in experiment [2] is 23.7 µM (active).

In the case of `C=COCCCl`, the Potency result in experiment [1], in experiment [2], in experiment [3], in experiment [4] and in experiment [6] was “inactive” in each case. Further, the compound was classed as inactive in experiment [5].

For `O=C(CCCN1CCC2(CC1)C(=O)NCN2c1ccccc1)c1ccc(F)cc1`, the Potency entry in experiment [1], in experiment [2], in experiment [3] and in experiment [6] was “inactive” each time.

On to `COc1ccc(OC)c(C=O)c1`, for which the Potency entry in experiment [1], in experiment [2], in experiment [3] and in experiment [6] was “inactive” in each case. Moreover, in experiment [5], the call was inactive.

With `N#CCCC(Br)(C#N)CBr` (stereo not given), the Potency is 19.3 µM (active) in experiment [1], 21.7 µM (active) in experiment [2] and 38.9 µM (active) in experiment [6].

Turning to `CC(Cc1ccc(C(C)(C)C)cc1)CN1C[C@@H](C)O[C@@H](C)C1` (stereo not given in full), the Potency result in experiment [7], in experiment [1], in experiment [2], in experiment [4] and in experiment [6] was “inactive” each time. In experiment [5], the outcome was inactive.

With `Cn1cc(C2=C(c3cn(C4CCN(Cc5ccccn5)CC4)c4ccccc34)C(=O)NC2=O)c2ccccc21`, the Potency entry in experiment [7], in experiment [1] and in experiment [6] was “inactive” each time.

As to `CC(=[OH+])/C=C(/C)[O-].CC(=[OH+])/C=C(\C)[O-].CC(=[OH+])/C=C(\C)[O-].[Al]`, the Potency result in experiment [1], in experiment [2], in experiment [4] and in experiment [6] was “inactive” throughout. Besides, the outcome in experiment [5] was inactive.

Consider `[Cl][Sn]([c]1ccccc1)([c]1ccccc1)[c]1ccccc1`, for which the Potency was 0.411 µM (active) in experiment [1], 0.082 µM (active) in experiment [2] and 0.585 µM (active) in experiment [6].

Turning to `CNC(C)Cc1ccc2c(c1)OCO2` (stereo not given), the Potency result in experiment [7], in experiment [1] and in experiment [2] was “inactive” each time.

On to `c1ccc(Nc2ccc3ccccc3c2)cc1`, for which the Potency result in experiment [7] and in experiment [2] was “inactive” throughout. For the same compound, the Potency is 48.7 µM (active) in experiment [3] and 43.4 µM (active) in experiment [6]. In experiment [5], the result was inactive.

Turning to `O=[N+]([O-])c1cc([N+](=O)[O-])c2ccccc2c1`, the Potency entry in experiment [7], in experiment [1], in experiment [2] and in experiment [6] was “inactive” in each case.

With `O=C/C(Cl)=C(/Cl)C(=O)O`, the Potency entry in experiment [7], in experiment [4] and in experiment [6] was “inactive” in each case. Also, the Potency in experiment [1] was 48.5 µM (active) and 34.4 µM (active); in experiment [2], 13.7 µM (active) and 21.7 µM (active).
